# D2 antagonist: HTS Assay for Allosteric Antagonists of the Human D2 Dopamine Receptor: Primary Screen for Antagonists; AID 485344, 2010; inhibition, % at 10 µM; D(2) dopamine receptor (Homo sapiens), P14416; HEK293 TREx D2 cells, calcium flux, dopamine EC80; actives 2% (n = 340,000); in the data active means inhibition above about 30%; inactive means below that, where a call was filed; further: 0% is about no effect
#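 HEK293 T-REx D2 cells, tet-induced, calcium dye no-wash. Cpd pintool add, 180 s kinetic, then EC80 DA, 180 s kinetic. Ca flux read.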
# D2 ag-1: HTS Assay for Allosteric Agonists of the Human D2 Dopamine Receptor: Primary Screen for Agonists; D(2) dopamine receptor (Homo sapiens), P14416; actives 0.53% (n = 340,000); HEK293 T-REx D2 cells, calcium flux agonist mode; activation, % at 2 µM;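 active means activation over 3 SD above normal in the single-dose calcium agonist read, cut at about 30% in these data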; further: 0% is about no effect
#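 HEK293 Trex D2 cells, tetracycline-induced, o/n 30 C 5% CO2; no-wash Ca dye, RT 30–90 min; 10-cycle baseline, 23 nl cpd added, kinetic Ca read 180 s; agonist hits = positive Ca response.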
# D2 PAM-1: Beta-Arrestin HTS for Positive Allosteric Modulators of the Human D2 Dopamine Receptor: Potentiators | D(2) dopamine receptor (Homo sapiens), P14416 | AID 624464, 2012 | actives 0.23% (n = 360,000) | potentiation, % (no concentration beside the values) | DiscoveRx D2 beta-arrestin cells, luminescence, 90 min; 100% = 57 uM dopamine signal; in the data active means potentiation above about 50%; inconclusive means mostly about 30% to 49%
#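 PathHunter D2 cells, attached overnight at 37 deg C, received compound in DMSO plus dopamine at EC20 (50 nM final) for 90 min at 37 deg C. Beta-arrestin recruitment was read as luminescence after 1 h with detection reagent at ambient temperature.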
# D2 ag-2: Beta-Arrestin HTS for Positive Allosteric Modulators of the Human D2 Dopamine Receptor: Agonists; D(2) dopamine receptor (Homo sapiens), P14416; DiscoveRx PathHunter D2 beta-arrestin, luminescence, 90 min; 100% = 57 uM dopamine signal; activation, % (no concentration beside the values); actives 0.084% (n = 360,000); AID 624465, 2012; in the data active means activation above about 40%; inconclusive means between about 15% and that limit
#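 DiscoveRx PathHunter D2 beta-arrestin cells (2,100/well) attached overnight, then compound-stimulated 90 min at 37 C in HBSS/10 mM HEPES/0.1% Tween-20 buffer; beta-galactosidase complementation read by luminescence after 1 h at ambient temperature. Dopamine 57 uM final (EC100) as control.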
# D2 PAM-2: HTS Assay for Positive Allosteric Modulators of the Human D2 Dopamine Receptor: Primary Screen for Potentiators. D(2) dopamine receptor (Homo sapiens), P14416. HEK293 T-REx D2, calcium flux, EC20 dopamine potentiation. potentiation, % at 10 µM. actives 0.34% (n = 340,000);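 active means potentiation over 3 SD above the plate norm, cut at about 30% in these data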; further: 0% is about no effect
#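 Tetracycline-induced Hek293 Trex D2 cells, force-coupled to calcium, loaded with no-wash calcium dye. Compound added with 180 s kinetic read for agonism, then EC20 dopamine and a further 180 s read for potentiation.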
# D3 arrestin ag: qHTS of D3 Dopamine Receptor Agonist: D3 Dopamine Receptor B-arrestin Agonist Confirmatory Assay; shares compounds with D2 ag-1; DiscoveRx D3 beta-arrestin cells, luminescence, 90 min; Potency, µM (highest dose often 76.9 µM), inactives show top-dose activation, usual class: activators; actives 4% (n = 2,300); AID 720506, 2013;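 further: potency means the concentration at half of the fitted maximal effect; 100% = dopamine control response; nearly all actives have a fitted effect of over 70% in size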
# Target sequence (P35462 whole entry, looked up): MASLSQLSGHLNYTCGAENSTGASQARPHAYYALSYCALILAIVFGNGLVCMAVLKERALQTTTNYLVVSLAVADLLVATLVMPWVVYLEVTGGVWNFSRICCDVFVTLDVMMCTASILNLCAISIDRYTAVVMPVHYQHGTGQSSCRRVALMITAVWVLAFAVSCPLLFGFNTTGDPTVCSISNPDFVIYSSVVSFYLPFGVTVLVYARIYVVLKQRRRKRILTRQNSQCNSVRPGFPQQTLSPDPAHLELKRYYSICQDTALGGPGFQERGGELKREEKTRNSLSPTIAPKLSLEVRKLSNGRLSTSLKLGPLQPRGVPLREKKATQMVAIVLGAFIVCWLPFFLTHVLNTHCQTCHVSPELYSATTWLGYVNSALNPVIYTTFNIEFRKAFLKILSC
# D2 ag-3: qHTS of D3 Dopamine Receptor Agonist: D2 Dopamine Receptor B-arrestin Agonist Counterscreen; Potency, µM (titrated, usually from 76.9 µM), without a hit: at the highest dose activation, hits mostly activators; DiscoveRx PathHunter D2 beta-arrestin, luminescence, 90 min; response scale: percent relative to full dopamine signal; shares compounds with D2 ag-1; actives 5.9% (n = 2,300); further: potency means the concentration at half of the fitted maximal effect; % of control where 0% means no effect; nearly all actives have a fitted effect of over 70% in size
# Starred values were filed as active, the others as inactive; ? = inconclusive; . = no result given. Rows were chosen to be rich in hits. Some 2.4% of all compounds tested hit in one or more screens of this group. Unless noted, the call rests on the fitted dose curve; in most records, active means well fitted activation curve with a large enough effect; inconclusive means small, poorly fitted or top-dose-only effect; inactive means flat fitted curve, though single readings scatter.
SMILES,D2 antagonist,D2 ag-1,D2 PAM-1,D2 ag-2,D2 PAM-2,D3 arrestin ag,D2 ag-3
O=C(CCc1c[nH]c2ccccc12)OCC(=O)N1CCN(S(=O)(=O)c2ccccc2)CC1,4,1,7,-1,4,.,.
Cc1ccccc1CSc1nc2c(sc3ccccc32)c(=O)n1CCCOC(C)C,.,0,.,.,3,.,.
COc1ccc(OCc2cc(C(=O)NC3CCc4ccccc43)no2)c(Cl)c1 (configuration not stated),-12,58*,-12,-1,-23,-3%,-1%
COc1cc(NC(=O)C2CCCN(c3ncnc4c3nc3n4CCCCC3)C2)cc(OC)c1OC (configuration not stated),-10,39*,18,4,-3,5%,-3%
COc1ccc(C(CCN2CCN(c3ccccc3)CC2)c2c(OC)cc(OC)c3c(-c4ccccc4)cc(=O)oc23)cc1 (configuration not stated),79*,69*,-11,9,-9,?,?
CCOc1ccc(N2C(=O)CC(NC3CCN(C(=O)c4ccc(F)cc4)CC3)C2=O)cc1 (configuration not stated),38*,0,13,-2,2,4%,-1%
CN(C)CC/C=C1/c2ccccc2CS(=O)(=O)c2ccccc21,.,.,-3,3,.,.,.
Clc1cc(Cl)c(OCc2nc(-c3ccccn3)no2)cc1Cl,-19,2,-5,-3,-2,.,.
Cc1ccc(CSCC(=O)N2CCN(c3ccc(F)cc3)CC2)cc1,-10,0,-4,-2,3,.,.
O=C(NCC1CCCO1)C(=Cc1cccc([N+](=O)[O-])c1)C(=O)NCC1CCCO1 (configuration not stated),1,1,-3,3,8,.,.
C=C(C)C1CC=C(CN2CCC(C(=O)OCC)CC2)CC1 (configuration not stated),72*,60*,-4,10,-22,-3%,20%
CC(=O)Oc1ccc(N2C(=O)C3C4C=CC(CC4)C3C2=O)cc1[N+](=O)[O-] (configuration not stated),62*,-1,-7,-4,15,.,.
O=C(CSCc1c[nH]c(=O)[nH]c1=O)OCC(=O)c1ccc(Br)cc1,.,.,-12,-9,.,-15%,-7%
Cn1c(SCC(=O)C(C)(C)C)nnc1-c1ccncc1,-12,0,-7,-2,13,.,.
COc1ccc(Cl)cc1NC(=O)NCCN1CCCCC1,58*,0,-9,-2,-27,.,.
Cn1c(=O)c2c(nc(NCc3ccco3)n2Cc2ccccc2Cl)n(C)c1=O,11,-1,-11,0,-4,.,.
Cn1cccc1CNC(=O)Nc1ccccc1,-6,1,8,-1,1,.,.
Clc1ccccc1N1CCN(Cc2ccc(Br)o2)CC1,.,.,-14,1,.,.,.
Cc1ccc(-c2csc3ncnc(NCCC(=O)O)c23)cc1C,.,.,-1,1,.,.,.
Cc1ccc(-c2c(C(=O)N3CCOCC3)oc(=O)c3ccccc23)cc1,-5,-1,-1,0,-10,.,.
Cc1ccccc1C(=O)NCCCNC(=O)c1ccccn1,2,-2,0,-1,31*,.,.

# Compound activity deposited in PubChem by National Center for Advancing Translational Sciences (NCATS).
